# Screen size: about 47,000 compounds; about 3,100 (6.6%) were called active. The list comes from a sample in which actives are over-represented; it also holds similar structures and randomly drawn compounds. Unmarked numbers belong to inactive results. No stated cut-off is given here; in the data, active means inhibition above about 30%; inactive means the rest.
# Target: Ubiquitin carboxyl-terminal hydrolase 17-like protein 5 (Homo sapiens) (UniProt A8MUK1)
# Test: blocks human USP17 ubiquitin-rhodamine cleavage (AID 1645855)
# Settings: purified USP17, Ub-rhodamine cleavage fluorescence, 3 h; at 50 µM; active compounds read high
# Ubiquitin carboxyl-terminal hydrolase 17-like protein 5 (Homo sapiens), sequence (A8MUK1 whole entry, looked up): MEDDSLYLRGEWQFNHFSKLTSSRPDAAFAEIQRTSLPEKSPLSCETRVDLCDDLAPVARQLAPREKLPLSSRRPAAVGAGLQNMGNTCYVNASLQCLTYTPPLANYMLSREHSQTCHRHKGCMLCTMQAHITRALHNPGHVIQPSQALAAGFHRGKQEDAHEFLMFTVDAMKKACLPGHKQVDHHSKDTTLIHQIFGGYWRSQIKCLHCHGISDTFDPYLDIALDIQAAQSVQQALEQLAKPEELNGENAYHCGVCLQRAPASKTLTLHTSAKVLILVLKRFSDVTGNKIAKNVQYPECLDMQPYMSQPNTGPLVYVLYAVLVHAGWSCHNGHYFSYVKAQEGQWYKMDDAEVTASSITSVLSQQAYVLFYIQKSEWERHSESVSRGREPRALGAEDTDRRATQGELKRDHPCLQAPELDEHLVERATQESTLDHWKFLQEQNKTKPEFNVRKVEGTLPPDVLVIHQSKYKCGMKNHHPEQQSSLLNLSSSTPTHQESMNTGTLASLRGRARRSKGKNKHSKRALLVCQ
row,Compound,inhibition
1,Fc1cccc(Nc2nc(-c3ccncc3)nc3c2CCC3)c1,48.8% (active)
2,O=S(=O)(c1ccccc1F)N1CCCn2nnc(COCC3CC3)c2C1,0.743%
3,Cc1cc(O)c(=O)cc2c1C[C@H]1CC(C)(C)/C=C/C[C@@]3(C)Oc4cc(=O)c(O)cc(C)c4C[C@@H]3C[C@H](O)[C@]1(C)O2,40.2% (active)
4,COc1cccc(CN2C(=O)c3ccccc3C2C(=O)NCc2ccccc2OC)c1 (configuration not stated),13.5%
5,Cc1cccc(NC(=O)Cn2c(C)ccc(NC(=O)Nc3cccc(C)c3)c2=O)c1,14%
6,Cc1c(Cl)c([N+](=O)[O-])nn1CCCC(=O)NC(C)c1ccccc1 (configuration not stated),-29.5%
7,O=C(O)c1c2c(nc3ccccc13)/C(=C/c1ccc(F)cc1)CCC2,4.5%
8,CSc1nc2c(c(Nc3ccc(C(C)=O)cc3)n1)CCC2,61% (active)
9,COC(=O)c1cc2c(ccn2C)n1CC(=O)N1CCN(Cc2ccc3c(c2)OCO3)CC1,-63.5%
10,CC(=O)Nc1ccc(S(=O)(=O)NCCSc2ccc(C)cc2)cc1,-12.3%
11,O=C(CCCn1c(=O)c2ccccc2n(Cc2ccccc2F)c1=O)NC1CCCC1,21.6%
12,CC(=O)N1CC[C@H]2COC(=O)N(Cc3ccccc3)[C@@H]2C1,5.56%
13,O=C(Cn1cc(S(=O)(=O)Cc2ccccc2F)c2ccccc21)N1CCCCCC1,-0.288%
14,CN(C)C(=O)C1CN(Cc2cccc(C#N)c2)Cc2ccnn2C1 (configuration not stated),-3.45%
15,COc1ccc(-c2cc(C(F)F)n3ncc(C(=O)N(C)Cc4c(C)nn(C)c4C)c3n2)cc1,-8.87%
16,COc1ccccc1NC(=O)Nc1ccc(CCc2nc3ccccc3[nH]2)cc1,-12.4%
17,COCCCN1CC(=O)N2C(c3cccc([N+](=O)[O-])c3)c3[nH]c4ccccc4c3C[C@@H]2C1=O (some centres not stated),-12.6%
18,Cc1csc(C2(NC(=O)Cc3cc(C)on3)CCCC2)n1,31.4% (active)
19,O=C(CSc1nccn1C1CCCCC1)Nc1ccccc1F,20.2%
20,Cc1ccccc1NS(=O)(=O)c1cc2c(cc1Cl)NC(=O)CO2,11.5%
21,CCCN1CCN(c2ccc(C(=O)O)cc2NS(=O)(=O)c2cc(F)ccc2F)CC1,10.4%
22,COc1ccc(CN2CCN(C(=O)c3ccc4c(c3)OCO4)CC2)cn1,-5.73%
23,COc1ccc(CNC(=O)c2ccccc2-c2ncc(-c3ccccc3)o2)cc1,37.9% (active)
24,Cc1cc(NC2CCCCC2)n2ncc(-c3ccc(Cl)cc3)c2n1,-4.39%
25,Cc1cccc(CNC(=O)C2CCCN(S(=O)(=O)Cc3ccc(F)cc3)C2)c1 (configuration not stated),56.7% (active)
26,CN(CC(=O)Nc1ccc(F)cc1Cl)Cc1ccc2c(c1)OCO2,-5.43%

row,Compound,inhibition
1,O=C(CN1CCC(Nc2nc3c(c(=O)[nH]2)CCCC3)CC1)Nc1ccccc1[N+](=O)[O-],14%
2,CC(C)=CCc1cc(O)ccc1O,4.38%
3,COc1cccc(NC(=O)N2CC[C@H]3N(C)CC[C@@]3(C(=O)N3CCCC3)CC2)c1,-21.3%
4,Cc1nc(Nc2ncccn2)cc(C2CCCN2S(C)(=O)=O)n1 (configuration not stated),0.142%
5,CC1CCCN(C(=O)c2cc(S(=O)(=O)N3CCCCC3)ccc2Cl)C1 (configuration not stated),-1.66%
6,O=C(Cc1ccc(Cl)cc1)NCC(=O)Nc1nc2ccccc2[nH]1,53.7% (active)
7,Cc1c(N2CCN(S(=O)(=O)c3ccc(C(C)C)cc3)CC2)c(=O)n(C)c(=O)n1C,-2.36%
8,COc1cc(Cl)c(NC(=O)c2cc(-c3ccccn3)n[nH]2)c(OC)c1,47.4% (active)
9,CNc1nc(C2CCCN(C)C2)nc2c1CCN(C(=O)Cc1c[nH]c3ccccc13)C2 (configuration not stated),-1.33%
10,COc1ccc(NC(=O)CSc2ncccc2C(=O)N2CCC(Cc3ccccc3)CC2)cc1OC,11%
11,O=C(c1ccc(OC2CCN(C(=O)C3CCC3)CC2)nc1)N1CCOCC1,-14.4%
12,CC1CCN(c2nc(F)c3c(c2F)S(=O)(=O)CCN3Cc2cccnc2)CC1,50.9% (active)
13,CCOC(=O)c1cnn(-c2ncc(C(=O)OC)c(C(F)(F)F)n2)c1C(F)(F)F,3.18%
14,Cc1ccccc1-c1nc(-c2cn(CC(=O)Nc3ccccc3)cn2)no1,10%
15,Cc1cc(C)n2nc(CN(Cc3ccccc3)C(=O)c3ccccc3)nc2n1,-5.53%
16,Cc1ccc(CNC(=O)CCCn2c(=O)c3sccc3n(CC(=O)OCc3ccccc3)c2=O)cc1,47.4% (active)
17,C[C@H](NC(=O)Cc1ccc(Cl)cc1)C(=O)N1CCC2(CC1)NCCc1[nH]cnc12,9.11%
18,O=C(Cc1csc(NC(=O)c2ccc(=O)[nH]c2)n1)NCc1ccco1,-18.1%
19,O=C(c1cccnc1)N1CC[C@@H]2CNS(=O)(=O)[C@@H]2CC1,-5.34%
20,O=C(Cn1cc(S(=O)(=O)Cc2ccccc2Cl)c2ccccc21)N1CCCCCC1,42% (active)
21,Cc1nnc(-c2cn(CC(=O)NC3CCCCC3)c3ccccc23)o1,6.87%
22,COc1ccccc1-c1nc(-c2ccc(-n3cccn3)nc2)no1,2.48%
23,COc1ccc(C(=O)N2CC(=O)N(Cc3ccccc3)CC(O)C2)cc1 (configuration not stated),-3.64%
24,O=C(c1ccco1)[C@@H]1[C@@H]2C(=O)N(c3cccc([N+](=O)[O-])c3)C(=O)[C@@H]2C2c3ccccc3C=CN21 (some centres not stated),-7.36%
25,CCCC(=O)Nc1nc2ccc(CCC(=O)NCc3ccc(F)cc3)cc2s1,65.3% (active)
26,CN1Cc2c(C(=O)NCC3CCCO3)ncn2-c2ccccc2S1(=O)=O (configuration not stated),-13.6%

# From PubChem BioAssay AID1645855 (Buhrlage Lab, Dana-Farber Cancer Institute and Novartis …, 2021)
